Screening data (PubChem)
An excerpt weighted towards active compounds, which were near 7.5% of everything screened.
NPC1 prom act: NPC1 promoter activation; Huh7 NPC1 promoter luciferase reporter, 24 h; Potency, µM (titrated, usually from 9.22 µM), inactives show at the highest dose activation, most hits filed as activators; 320,000 tested, 2.4% active; AID 485313; note: % of control where 0% means no effect; nearly all actives have a fitted effect of over 60% in size
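Huh7 cells stably carrying NPC1 promoter–luciferase, plated in Opti-MEM with 10% FBS for 2 h, were exposed to compound in DMSO for 24 h at 37 °C; luciferase reagent was added for 10 min and luminescence read.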
Luc counter: Kinase-Glo luciferase inhibition (counter-screen). Q27757. AID 1379. Potency, µM (series often up to 38.3 µM), for the others: top-dose activity change, negative = inhibition, most hits filed as inhibitors. Kinase-Glo luciferase, ATP luminescence, 8 min. 200,000 tested, 0.28% active; note: % is set by controls: 0 for no effect and ±100 for the full control effect; nearly all actives have a fitted effect of over 60% in size
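Substrate mix (final 50 mM imidazole pH 7.2, 50 mM KCl, 7 mM MgCl2, 10 uM ATP, 0.01% Tween 20, 0.05% BSA) plus pin-tool compound, then Kinase-Glo detection mix; 8 min ambient, luminescence read.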
Rab9 promoter act: activates the Rab9 promoter; Huh7 Rab9 promoter-luciferase reporter, luminescence, 24 h; Potency, µM (top dose mostly 9.22 µM), without a hit: top-dose activation, negative = inhibition, most hits filed as activators; 320,000 tested, 2.8% active; AID 485297; note: % of control where 0% means no effect; nearly all actives have a fitted effect of over 60% in size
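Huh7 cells stably carrying Rab9 promoter–luciferase reporter, plated 1500 cells/well, compound added after 2 h and incubated 24 h at 37 °C; luciferase luminescence then read after 10 min with detection reagent.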
ELG1 genotox: induces genotoxicity in HEK293T cells with luciferase-tagged ELG1; HEK293T ELG1-luciferase reporter, luminescence, 16 h; Potency, µM (titrated, usually from 46 µM), for inactives: top-dose activity change, positive = activation, actives largely listed as activators; 330,000 tested, 1.3% active; AID 504466; note: % of control where 0% means no effect; nearly all actives have a fitted effect of over 60% in size
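Genotoxic stress is detected as increased luminescence from luciferase-tagged ELG1 in HEK293T cells, measured with ONE-Glo after a 16 hr treatment at 37 °C.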
FLuc modulator: counter-screen for miR-21 project: firefly luciferase inhibitors or activators. Potency, µM (titrated, usually from 57.5 µM), inactives show at the top dose activity change, negative = inhibition, most hits filed as inhibitors. purified FLuc, Km substrates, luminescence inhibition. P08659. 360,000 tested, 6.9% active;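 note: plate controls were vehicle for no effect and reference inhibitor for full effect; nearly all actives have a fitted effect of over 55% in size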
Target sequence (P08659 whole entry, looked up): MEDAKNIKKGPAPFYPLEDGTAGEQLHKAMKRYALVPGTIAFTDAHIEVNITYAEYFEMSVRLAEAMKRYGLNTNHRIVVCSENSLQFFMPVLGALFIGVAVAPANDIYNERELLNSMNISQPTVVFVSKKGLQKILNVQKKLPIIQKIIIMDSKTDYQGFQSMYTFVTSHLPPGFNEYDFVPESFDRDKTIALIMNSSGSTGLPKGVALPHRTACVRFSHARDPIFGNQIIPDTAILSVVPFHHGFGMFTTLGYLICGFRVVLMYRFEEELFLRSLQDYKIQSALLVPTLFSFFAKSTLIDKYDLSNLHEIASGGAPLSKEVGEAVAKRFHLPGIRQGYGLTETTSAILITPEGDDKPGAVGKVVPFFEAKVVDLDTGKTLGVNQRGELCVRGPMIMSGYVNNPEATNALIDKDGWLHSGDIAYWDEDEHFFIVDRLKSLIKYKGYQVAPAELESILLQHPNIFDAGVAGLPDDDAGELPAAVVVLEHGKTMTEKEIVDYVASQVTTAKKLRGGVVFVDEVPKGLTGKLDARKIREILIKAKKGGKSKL
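Purified P. pyralis luciferase, 10 nM final, with Km-level 10 uM D-luciferin and 10 uM ATP in 50 mM Tris acetate pH 7.5, 10 mM Mg acetate, 0.01% Tween-20, 0.05% BSA; 6-point qHTS titration about 60 µM downward; luminescence read.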
SMN2 splice up: enhancers of SMN2 splice variant expression; HEK293 SMN2-luciferase splicing reporter, luminescence, 30-36 h; Potency, µM (titrated, usually from 46.1 µM), for the others: top-dose activity change, positive = activation, usual class: activators; 210,000 tested, 2.8% active; note: % of control where 0% means no effect; nearly all actives have a fitted effect of over 55% in size
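HEK293 cells carry an SMN2 […]–luciferase reporter in which exon 7 inclusion puts luciferase in frame. Cells were plated 10-12 h before compound addition, then incubated 30-36 h at 37C. ONE-Glo luminescence was read; sodium butyrate at 4.5 mM final served as control.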
* hit, by the source's call; ? = inconclusive; nt = no result shown. Calls come from the whole dose curve; as a rule, active = well fitted curve in the direction sought with a large enough effect; inconclusive = small, poorly fitted or top-dose-only effect, or another doubt; inactive = no such curve, though single readings can be large; an effect the other way counts as inactive or inconclusive. Potency is the fitted concentration of half-maximal effect.

SMILES	NPC1 prom act	Luc counter	Rab9 promoter act	ELG1 genotox	FLuc modulator	SMN2 splice up
Clc1ccc(-c2nnc(CCc3ccccc3)o2)c(Cl)c1	2.5µM*	-1%	2µM*	?	5.4µM*	13µM*
Cc1[nH]c2ccccc2c1-c1csc(N)n1	-5%	nt	1%	2%	0%	nt
COc1ccc(NC(=O)c2cc3ccccc3o/c2=N\NS(=O)(=O)c2ccc(C)cc2)cc1	1µM*	nt	0.45µM*	?	-28%	nt
O=[N+]([O-])c1ccc(N/N=C/c2ccccc2)c(F)c1	?	-1%	?	?	11µM*	22µM*
O=C(Cc1ccc(Cl)cc1)Nc1nc2ccccc2[nH]1	2%	-6%	3%	16%	-2%	22%
COc1ccc2oc(=O)c(C(=O)Nc3ccccc3-c3ccccc3)cc2c1	0%	4%	0%	-6%	5%	-1%
CCOCC(=O)Nc1nc2ccc(OC)cc2s1	2µM*	-20%	1.4µM*	5.2µM*	12µM*	11µM*
Cc1ccc2[nH]c(-c3ccccc3)cc(=O)c2c1	?	5%	?	?	1.7µM*	11µM*
Nc1nc(NCc2ccco2)nc(Nc2ccc(F)cc2)c1[N+](=O)[O-]	-3%	nt	0%	2%	0%	nt
COC(=O)CCN1CCc2cc(N=Nc3ccc([N+](=O)[O-])cc3)ccc21	1.1µM*	nt	1.1µM*	?	0.67µM*	nt
O=C(CCC1CCN(C(=O)c2ccco2)CC1)NCc1ccc(F)cc1	4%	nt	-13%	2%	1%	nt
COc1ccc(C(=O)O)cc1NC(=S)NC(=O)c1ccc(-c2ccc(Cl)cc2)o1	-1%	-2%	1%	11%	13µM*	-14%
O=C(CC12CC3CC(CC(C3)C1)C2)Nc1nncs1	-4%	nt	3%	-1%	3%	nt
CCn1c(SCc2ccc(C(=O)Nc3nccs3)cc2)nnc1-c1ccc(NC(C)=O)cc1	4%	1%	5%	-3%	11µM*	9%
Cc1ccc(Nc2nc3ccccc3c(=O)[nH]2)cc1C	29%	-1%	?	8%	-15%	?
N#Cc1nc(-c2cccc3ccccc23)oc1NCC1CCCO1 (stereo not given)	7%	nt	25%	?	12µM*	nt
Cc1cccc(S(=O)(=O)Nc2ccc(-n3c(C)nc4ccccc4c3=O)cc2)c1	-3%	nt	-3%	-2%	0%	nt
O=C(Nc1sc2c(c1C(=O)O)CCCCC2)c1ccccc1F	3.2µM*	-5%	4µM*	-7%	11µM*	5.6µM*
O=C(N/N=C/c1ccc(OCc2ccccc2)cc1)c1ccncc1	-5%	4%	-3%	?	-10%	16µM*
c1ccc(-c2cn3nc4c(nc3n2)CCCC4)cc1	0.11µM*	14µM*	0.13µM*	0.13µM*	0.3µM*	0.5µM*
COC(=O)c1cc(-c2ccc(C)o2)nc2ccccc12	4%	-1%	1%	0%	11µM*	4%
COc1ccc2c(CC(=O)N3CCc4ccccc43)coc2c1	2µM*	-17%	3.2µM*	?	3.4µM*	16µM*
Cc1ccnc(NC(=S)NC(=O)/C=C/c2ccccc2)c1	?	-2%	?	11%	-19%	15%
Cn1nc(-c2ccc(N3CCOCC3)c(NS(=O)(=O)c3ccccc3)c2)c2ccccc2c1=O	-8%	-1%	-3%	13µM*	9%	?
Sc1oc(-c2ccccc2)cc1C=Nc1ccccc1	0%	-3%	6%	12µM*	2.1µM*	-21%
SMILES	NPC1 prom act	Luc counter	Rab9 promoter act	ELG1 genotox	FLuc modulator	SMN2 splice up
O=C(O)c1ccccc1NC(=S)NC(=O)c1cccc2ccccc12	-3%	0%	-3%	-2%	-19%	3%
Cc1c(C(=O)O)cnc2cc(-c3ccc(Cl)cc3)nn12	?	-4%	?	?	9.5µM*	11µM*
O=C(CCN1C(=O)/C(=C/c2cccs2)SC1=S)Nc1ccc(O)cc1	0%	nt	-1%	5%	3%	nt
CC(C)c1ccc2c(c1)NC(c1ccc(F)cc1)=NC(c1cccs1)=N2	nt	nt	nt	nt	-18%	-1%
CCOc1ccccc1CNS(=O)(=O)c1ccc(-c2coc(C)n2)cc1	nt	nt	nt	nt	2%	nt
COc1ccc(OC(=O)NCCc2ccccc2)cc1	4µM*	nt	3.5µM*	?	15µM*	nt
O=C(Cn1cnc2ccccc2c1=O)Nc1ccc2c(c1)OCCO2	2.2µM*	-4%	1.8µM*	?	9.5µM*	13µM*
O=C(CN1C(=O)CCSc2ccccc21)Nc1ccc(C(F)(F)F)cc1	nt	nt	nt	nt	-9%	-26%
Cc1ccc2oc(-c3ccccc3)nc2c1	1.1µM*	?	3.2µM*	?	0.6µM*	?
N=c1cc(C2(O)CCCCC2)n2c(nc3ccccc32)s1	0.28µM*	9%	0.28µM*	0.58µM*	0.67µM*	-11%
Cc1ccc(/C=N/NC(=O)c2ccc(C(=O)N/N=C/c3ccc(C)s3)o2)s1	6%	-3%	-1%	10%	?	1%
O=C(CCSc1ccccc1)NCCSCc1ccccc1	3%	-1%	-4%	1%	21µM*	6%
CCC(C(=O)Nc1ccc2c(c1)OCCO2)n1c(=O)[nH]c2ccccc2c1=O (stereo not given)	0%	nt	1%	?	-18%	nt
Fc1cccc2sc(Nc3nc4ccccc4s3)nc12	?	-2%	?	?	?	10µM*
CCc1ccc(C(=O)COC(=O)C(NC(=O)C2CCC(C)CC2)C(C)C)cc1 (stereo not given)	nt	nt	nt	nt	1.7µM*	-6%
COCCCNC1=C(Cl)C(=O)c2ccccc2C1=O	-1%	nt	-3%	-5%	?	nt
O=C(Nc1nc2cc3c(cc2s1)OCCO3)c1ccc(N2C(=O)CCC2=O)cc1	?	nt	12%	5%	?	nt
CC(C)c1c(C(=O)N/N=C/c2ccoc2)nnn1-c1nonc1N	0%	nt	0%	3%	?	nt
COc1ccc(/C=C/C(=O)NC(=S)Nc2ccccc2)cc1OC	-2%	nt	-4%	?	-8%	nt
O=C(NCCCc1nc2ccccc2n1Cc1ccccc1Cl)c1ccco1	nt	nt	nt	nt	-6%	-11%
CCN(CC(=O)NCc1ccc(Cl)cc1)C(=O)/C=C/c1ccccc1	-2%	nt	4%	-1%	-6%	nt
CCOC(=O)c1c(C)[nH]c(C(=O)CSc2nccc(C)n2)c1C	2.8µM*	-1%	2.8µM*	?	?	8.9µM*
CCC(=O)Nc1nc(-c2ccccc2)ns1	4µM*	3%	2µM*	14%	15µM*	11µM*
COc1ccc(N2CCN(CCCNC(=O)c3cnn(-c4ccc(C)cc4)c3-n3cccc3)CC2)cc1	nt	nt	nt	nt	5%	nt
